Here are results for seven sequences from the supplement of paper PMC6555819.

Holding throughout (assay): PBM binding z-score (relative to random genomic background probes); higher = stronger binding; sequences stand for … in GC…GCGATTGACAGCGTAGAATGAAGG
The subject of assay [1] is FXR:RXRa (NR concentration 270 nM, RXRa partner concentration 90 nM). The method in brief:
(§1)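 Binding z-scores were set against random background probes. The data came from custom Agilent 4×180K protein-binding microarrays carrying double-stranded probes with 34-nt variable regions, incubated 1 h with ligand-free nuclear receptor dimers. Partner-specific antibodies detected binding, and scanned fluorescence was regression-normalized.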

The subject of assay [2] is LXRa:RXRa (NR concentration 270 nM, RXRa partner concentration 90 nM). The essentials:
as §1

The subject of assay [3] is LXRa homodimer (NR concentration 270 nM). The method in brief:
as §1

The subject of assay [4] is LXRb:RXRa (NR concentration 270 nM, RXRa partner concentration 90 nM). The essentials: as §1
Assay [5] relates to LXRb homodimer (NR concentration 270 nM). The essentials: as §1
In assay [6] the test system is PPARa:RXRa (NR concentration 270 nM, RXRa partner concentration 90 nM). The essentials:
as §1

Assay [7] has as its system PPARg:RXRa (NR concentration 180 nM, RXRa partner concentration 90 nM). The method in brief:
as §1

Assay [8] has as its system PPARg:RXRa 270nM:90nM, anti-RXR (NR concentration 270 nM, RXRa partner concentration 90 nM). The essentials:
as §1

Assay [9] deals with PPARg:RXRa 30nM:10nM, anti-RXR (NR concentration 30 nM, RXRa partner concentration 10 nM). The method in brief: as §1
Assay [10] deals with PPARg:RXRa 90nM:30nM, anti-RXR (NR concentration 90 nM, RXRa partner concentration 30 nM). The essentials: as §1
Assay [11] deals with PPARg:RXRa DBDmut IVT, anti-RXR (DBD mutation: RXRa K156A/R161A, NR concentration 270 nM, RXRa partner concentration 90 nM). The essentials:
as §1

Assay [12] concerns PPARg:RXRa IVT, anti-PPARg (NR concentration 270 nM, RXRa partner concentration 90 nM). The method in brief:
as §1

In assay [13] the test system is PPARg DBDmut:RXRa IVT, anti-PPARg (DBD mutation: PPARg1 K132A/R137A, NR concentration 270 nM, RXRa partner concentration 90 nM). The essentials:
as §1

The test system of assay [14] is PPARg DBDmut IVT, anti-PPARg (DBD mutation: PPARg1 K132A/R137A, NR concentration 270 nM). The method in brief:
as §1

Assay [15] relates to PPARg homodimer (NR concentration 180 nM). The method in brief: as §1
For assay [16], the system named is PXR:RXRa (NR concentration 270 nM, RXRa partner concentration 90 nM). The essentials:
as §1

The test system of assay [17] is PXR homodimer (NR concentration 270 nM). The method in brief:
as §1

Assay [18] deals with RARa:RXR (NR concentration 270 nM, RXRa partner concentration 90 nM). The essentials: as §1
The test system of assay [19] is RARa homodimer (NR concentration 270 nM). The essentials: as §1
Assay [20] relates to RARb:RXRa (NR concentration 270 nM, RXRa partner concentration 90 nM). The essentials:
as §1

For the sequence GCTTATGGGTCAAAGGTTATAGCATGAATAGAAT, the PBM binding z-score in assay [1] is 6.45; in assay [2] it was 5.27; in assay [3], 0.469; in [4], 5.46; in [5], 0.477; in assay [6], 6.76. Besides, the PBM binding z-score came out at 11.9 in [7]; 10.1 in [8]; 10.2 in assay [9]; 11 in assay [10]; 7.1 in assay [11]; 7.2 in assay [12]. The PBM binding z-score in [13] was found to be 2.03; in assay [14], 2.31; in [15], 2.17; in assay [16] it was 5.71; in assay [17], 0.209; in [18] it was 7.4. In addition, the values for the PBM binding z-score in assay [19] and in [20] were 1.13 and 4.41, respectively.

In the case of ACAGACAGGTGATGAAGGTAACTGAGGCTATCAT, the PBM binding z-score is 0.003 in assay [1]; -0.0614 in assay [2]; -0.296 in [3]; -0.234 in [4]; -0.411 in [5]; 0.0902 in [6]. The PBM binding z-score is 0.558 in assay [7]; 0.0724 in assay [8]; -0.0753 in assay [9]; 0.0172 in assay [10]; 0.31 in assay [11]; 0.434 in assay [12]. The PBM binding z-score is 0.949 in [13]; 0.0407 in [14]; 0.301 in assay [15]; -0.124 in assay [16]; 0.0874 in assay [17]; 0.438 in [18]. Besides, the values for the PBM binding z-score in assay [19] and in [20] were 0.583 and 0.369, respectively.

For the sequence CCGACTGGGGCAGAAAGGTTACCATACCATCCGG, the PBM binding z-score in assay [1] was 0.35; in [2] it was 0.432; in [3] it was -0.092; in assay [4] it was 0.947; in assay [5] it was -1.04; in assay [6] it was 2.03. For the same sequence, the PBM binding z-score in [7] is 1.69; in [8] it was 2.6; in assay [9], 0.687; in assay [10] it was 2.03; in assay [11], 1.62; in assay [12], 2.01. Besides, the PBM binding z-score in assay [13] was -0.897; in assay [14], -0.652; in assay [15] it was 1.04; in assay [16] it was 0.796; in [17], -0.416; in assay [18], 1.49. The PBM binding z-score was -0.549 in [19] and 1.74 in assay [20].

As for GGAACGAGGGCAAAGTTGATAGAATCTGTCGACG, the PBM binding z-score in [1] was 1.44; in [2], 1.1; in assay [3] it was -0.584; in assay [4] it was 1.01; in assay [5], -0.45; in assay [6] it was 4.17. The PBM binding z-score in assay [7] is 6.84; in assay [8], 7.15; in assay [9], 6.22; in assay [10], 7.35; in [11] it was 4.01; in assay [12], 4.36. Further, the PBM binding z-score was 0.353 in [13]; -0.207 in assay [14]; 0.397 in assay [15]; 1.25 in assay [16]; 0.121 in assay [17]; 1.74 in assay [18]. The PBM binding z-score in assay [19] is -0.438; in assay [20], 2.32.

On to CGACCTAGGTCATCCAGGACAGTGAATACATTGA, for which the PBM binding z-score in [1] turned out to be 5.2; in assay [2], 3.44; in assay [3], 0.586; in assay [4] it was 2.78; in assay [5] it was 0.0681; in [6] it was 4.33. The PBM binding z-score in [7] is 3.93; in assay [8], 3.43; in assay [9], 1.07; in assay [10] it was 2.59; in assay [11], 3.28; in assay [12] it was 3.89. Further, the PBM binding z-score was -0.0715 in assay [13]; 0.195 in assay [14]; 2.02 in assay [15]; 2.45 in [16]; 0.923 in [17]; 3.21 in assay [18]. For the same sequence, the values for the PBM binding z-score in assay [19] and in assay [20] were 0.643 and 4, respectively.

On to TTACCAAGGTGAGAGGTCGTTGATGCACGCCTTG, for which the PBM binding z-score in assay [1] is 1.86; in assay [2], 1.62; in [3], 0.0582; in assay [4] it was 1.46; in [5], -0.758; in [6], 3.59. In addition, the PBM binding z-score in assay [7] is 6.22; in assay [8], 6.4; in assay [9], 4.84; in assay [10], 6.5; in assay [11], 1.49; in assay [12] it was 4.04. The PBM binding z-score in assay [13] amounted to 0.616; in assay [14], 0.0764; in assay [15] it was 1.63; in assay [16] it was 2.47; in assay [17], 0.681; in [18], 3.06. In addition, the PBM binding z-score in assay [19] is -0.505; in assay [20], 2.33.

On to TCTTGTAGATAAATAGAGGTTAAGAAAGTGCGCT, for which the PBM binding z-score turned out to be 1.41 in assay [1]; 3.4 in assay [2]; 1.55 in [3]; 1.9 in [4]; 0.214 in assay [5]; 1.73 in assay [6]. Besides, the PBM binding z-score in assay [7] was 0.624; in assay [8] it was 1.83; in assay [9], 2.94; in assay [10] it was 2.84; in assay [11], 2.53; in [12] it was 0.875. Also, the PBM binding z-score in [13] came out at 1.18; in assay [14] it was 0.956; in assay [15], 0.0767; in assay [16], 2.77; in [17], 0.529; in [18] it was 1.8. The PBM binding z-score came to 1.33 in [19] and 0.915 in [20].
